Test results as given in the supplement of paper PMC11732987, “Enantioselective OTUD7B fragment discovery through chemoproteomics screening and high-throughput optimisation” (Communications Chemistry, 2025).

Legend:
Test in all cases: log2 ratio of Biotin-Ahx-Ub-VS probe labelling (fragment/DMSO); higher = less target engagement (more negative = stronger competition), active = hit call of the paper (q ≤ 0.05, log2 ratio ≤ -1)
Conditions in all cases: compound concentration: 200 uM; treatment time: 3 h
USP19 = biological target: T1, USP19 (UniProt O94966)
T1 sequence (whole entry): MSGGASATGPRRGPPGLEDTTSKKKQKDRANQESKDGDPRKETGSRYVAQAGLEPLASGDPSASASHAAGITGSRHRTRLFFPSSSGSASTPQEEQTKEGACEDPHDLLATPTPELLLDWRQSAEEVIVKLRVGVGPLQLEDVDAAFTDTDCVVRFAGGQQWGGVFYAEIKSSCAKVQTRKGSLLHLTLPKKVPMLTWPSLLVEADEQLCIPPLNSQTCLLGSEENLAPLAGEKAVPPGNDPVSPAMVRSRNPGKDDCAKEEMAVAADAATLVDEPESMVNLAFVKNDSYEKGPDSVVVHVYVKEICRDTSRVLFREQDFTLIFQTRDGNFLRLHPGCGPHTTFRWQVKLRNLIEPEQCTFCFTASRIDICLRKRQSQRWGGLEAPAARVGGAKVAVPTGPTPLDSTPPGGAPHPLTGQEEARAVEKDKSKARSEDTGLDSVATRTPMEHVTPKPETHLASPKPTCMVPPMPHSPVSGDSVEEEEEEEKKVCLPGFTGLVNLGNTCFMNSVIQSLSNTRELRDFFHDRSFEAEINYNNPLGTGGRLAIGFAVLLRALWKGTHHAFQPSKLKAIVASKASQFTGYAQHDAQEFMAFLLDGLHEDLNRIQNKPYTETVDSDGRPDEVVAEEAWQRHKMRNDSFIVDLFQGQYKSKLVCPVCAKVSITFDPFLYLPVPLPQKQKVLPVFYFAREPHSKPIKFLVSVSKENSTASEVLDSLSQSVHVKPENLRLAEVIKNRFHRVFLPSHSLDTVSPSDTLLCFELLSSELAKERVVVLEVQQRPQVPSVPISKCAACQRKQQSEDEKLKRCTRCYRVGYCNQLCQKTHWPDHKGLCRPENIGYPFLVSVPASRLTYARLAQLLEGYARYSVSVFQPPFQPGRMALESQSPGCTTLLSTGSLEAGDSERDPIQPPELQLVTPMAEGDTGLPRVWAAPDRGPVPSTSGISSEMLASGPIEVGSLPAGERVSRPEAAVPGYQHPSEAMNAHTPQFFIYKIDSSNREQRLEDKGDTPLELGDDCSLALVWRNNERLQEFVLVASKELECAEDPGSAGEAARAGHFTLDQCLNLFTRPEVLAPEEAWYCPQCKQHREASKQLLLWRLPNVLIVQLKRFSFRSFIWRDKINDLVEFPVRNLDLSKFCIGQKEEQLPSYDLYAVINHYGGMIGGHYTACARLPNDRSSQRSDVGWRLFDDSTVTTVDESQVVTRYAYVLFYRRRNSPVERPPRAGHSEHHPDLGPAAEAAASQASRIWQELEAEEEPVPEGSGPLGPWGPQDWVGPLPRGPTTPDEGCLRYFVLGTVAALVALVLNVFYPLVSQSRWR
Procedure, shortened: (§1)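 Labelling with Biotin-Ahx-Ub-VS (0.5 µM final, 1 h) followed a 3 h triplicate treatment of HEK293T lysate (495 µg per sample, Tris/CHAPS/IGEPAL buffer with protease inhibitors) with fragment at 200 µM or vehicle. Labelled DUBs were NeutrAvidin-enriched, digested with LysC and trypsin, and run by diaPASEF LC-MS/MS. The values, average log2 fragment/vehicle ratios by unpaired t-test, come from global-median-normalised Spectronaut label-free quantities. Proteins with ≥2 unique peptides were used.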

USP22 = biological target: T2, USP22 (UniProt Q9UPT9)
T2 sequence (whole entry): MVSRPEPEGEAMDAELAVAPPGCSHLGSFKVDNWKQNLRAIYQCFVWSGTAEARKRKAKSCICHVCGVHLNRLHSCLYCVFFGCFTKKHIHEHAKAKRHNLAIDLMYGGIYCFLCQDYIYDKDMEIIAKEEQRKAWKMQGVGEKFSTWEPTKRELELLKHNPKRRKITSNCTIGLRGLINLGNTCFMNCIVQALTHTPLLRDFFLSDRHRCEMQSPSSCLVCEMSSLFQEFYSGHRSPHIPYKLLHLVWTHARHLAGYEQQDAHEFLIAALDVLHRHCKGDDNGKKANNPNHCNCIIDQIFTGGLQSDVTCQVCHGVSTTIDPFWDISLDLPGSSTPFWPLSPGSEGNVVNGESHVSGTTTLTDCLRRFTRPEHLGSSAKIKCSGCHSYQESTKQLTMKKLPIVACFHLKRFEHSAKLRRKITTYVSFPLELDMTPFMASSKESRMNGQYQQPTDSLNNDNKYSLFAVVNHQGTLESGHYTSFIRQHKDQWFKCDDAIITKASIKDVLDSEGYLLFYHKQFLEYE
Procedure, shortened: as §1

USP24 = USP24 (UniProt Q9UPU5)
Procedure, shortened: as §1

USP25 = biological target: T3, USP25 (UniProt Q9UHP3)
T3 sequence (whole entry): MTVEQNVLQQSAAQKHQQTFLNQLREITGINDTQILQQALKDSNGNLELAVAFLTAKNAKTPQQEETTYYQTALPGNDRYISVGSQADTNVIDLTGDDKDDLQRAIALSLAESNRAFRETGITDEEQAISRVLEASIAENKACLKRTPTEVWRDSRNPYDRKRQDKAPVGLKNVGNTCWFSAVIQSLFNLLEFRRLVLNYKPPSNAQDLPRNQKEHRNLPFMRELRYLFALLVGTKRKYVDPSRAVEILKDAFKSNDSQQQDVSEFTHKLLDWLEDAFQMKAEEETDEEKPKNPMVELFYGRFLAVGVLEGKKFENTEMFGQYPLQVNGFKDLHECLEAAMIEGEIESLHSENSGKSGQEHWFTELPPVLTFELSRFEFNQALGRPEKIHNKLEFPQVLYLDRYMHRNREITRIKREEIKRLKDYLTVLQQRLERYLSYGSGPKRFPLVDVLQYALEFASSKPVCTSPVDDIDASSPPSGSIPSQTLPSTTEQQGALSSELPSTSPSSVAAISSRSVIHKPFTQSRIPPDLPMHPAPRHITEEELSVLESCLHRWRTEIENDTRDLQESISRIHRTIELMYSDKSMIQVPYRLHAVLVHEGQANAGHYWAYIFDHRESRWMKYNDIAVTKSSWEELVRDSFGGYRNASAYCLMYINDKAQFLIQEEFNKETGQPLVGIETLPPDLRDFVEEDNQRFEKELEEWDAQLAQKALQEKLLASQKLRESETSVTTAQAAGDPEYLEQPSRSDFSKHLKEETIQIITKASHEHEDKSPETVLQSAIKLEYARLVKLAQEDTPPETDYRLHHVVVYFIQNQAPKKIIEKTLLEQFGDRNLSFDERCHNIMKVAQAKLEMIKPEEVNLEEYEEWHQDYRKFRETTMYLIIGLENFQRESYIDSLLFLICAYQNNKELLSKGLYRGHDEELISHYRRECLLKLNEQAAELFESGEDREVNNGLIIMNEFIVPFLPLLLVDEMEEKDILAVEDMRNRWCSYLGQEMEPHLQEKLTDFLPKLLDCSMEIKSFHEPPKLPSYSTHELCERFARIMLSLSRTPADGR
Procedure, shortened: as §1

USP28 = biological target: T4, USP28 (UniProt Q96RU2)
T4 sequence (whole entry): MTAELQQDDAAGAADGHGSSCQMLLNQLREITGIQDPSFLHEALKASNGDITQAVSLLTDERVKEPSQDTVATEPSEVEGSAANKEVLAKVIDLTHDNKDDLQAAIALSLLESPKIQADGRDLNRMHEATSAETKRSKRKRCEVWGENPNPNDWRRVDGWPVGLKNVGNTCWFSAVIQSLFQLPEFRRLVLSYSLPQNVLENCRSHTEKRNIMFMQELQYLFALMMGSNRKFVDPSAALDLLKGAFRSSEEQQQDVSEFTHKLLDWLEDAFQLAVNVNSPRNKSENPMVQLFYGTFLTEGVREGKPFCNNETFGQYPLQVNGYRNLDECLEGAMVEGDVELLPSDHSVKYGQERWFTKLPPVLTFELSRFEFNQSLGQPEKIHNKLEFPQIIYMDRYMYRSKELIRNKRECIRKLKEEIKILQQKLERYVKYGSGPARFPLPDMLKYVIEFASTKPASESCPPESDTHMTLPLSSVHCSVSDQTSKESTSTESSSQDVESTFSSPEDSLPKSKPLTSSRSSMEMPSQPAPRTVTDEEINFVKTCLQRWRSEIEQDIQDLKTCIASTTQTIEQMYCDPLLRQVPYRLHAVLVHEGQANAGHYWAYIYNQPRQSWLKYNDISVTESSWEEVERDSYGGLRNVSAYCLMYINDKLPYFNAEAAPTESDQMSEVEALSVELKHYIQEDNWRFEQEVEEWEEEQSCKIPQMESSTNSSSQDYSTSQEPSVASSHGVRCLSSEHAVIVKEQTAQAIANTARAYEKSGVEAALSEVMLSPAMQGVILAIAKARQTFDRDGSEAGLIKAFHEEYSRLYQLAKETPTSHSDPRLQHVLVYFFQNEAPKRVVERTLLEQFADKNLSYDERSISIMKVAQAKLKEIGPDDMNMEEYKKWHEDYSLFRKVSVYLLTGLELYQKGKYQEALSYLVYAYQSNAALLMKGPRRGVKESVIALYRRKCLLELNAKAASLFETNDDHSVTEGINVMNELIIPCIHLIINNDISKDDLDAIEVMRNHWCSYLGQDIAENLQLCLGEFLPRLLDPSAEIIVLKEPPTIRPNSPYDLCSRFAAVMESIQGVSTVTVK
Procedure, shortened: as §1

Measured: log2 ratio of Biotin-Ahx-Ub-VS probe labelling

USP24, sequence (Q9UPU5 whole entry): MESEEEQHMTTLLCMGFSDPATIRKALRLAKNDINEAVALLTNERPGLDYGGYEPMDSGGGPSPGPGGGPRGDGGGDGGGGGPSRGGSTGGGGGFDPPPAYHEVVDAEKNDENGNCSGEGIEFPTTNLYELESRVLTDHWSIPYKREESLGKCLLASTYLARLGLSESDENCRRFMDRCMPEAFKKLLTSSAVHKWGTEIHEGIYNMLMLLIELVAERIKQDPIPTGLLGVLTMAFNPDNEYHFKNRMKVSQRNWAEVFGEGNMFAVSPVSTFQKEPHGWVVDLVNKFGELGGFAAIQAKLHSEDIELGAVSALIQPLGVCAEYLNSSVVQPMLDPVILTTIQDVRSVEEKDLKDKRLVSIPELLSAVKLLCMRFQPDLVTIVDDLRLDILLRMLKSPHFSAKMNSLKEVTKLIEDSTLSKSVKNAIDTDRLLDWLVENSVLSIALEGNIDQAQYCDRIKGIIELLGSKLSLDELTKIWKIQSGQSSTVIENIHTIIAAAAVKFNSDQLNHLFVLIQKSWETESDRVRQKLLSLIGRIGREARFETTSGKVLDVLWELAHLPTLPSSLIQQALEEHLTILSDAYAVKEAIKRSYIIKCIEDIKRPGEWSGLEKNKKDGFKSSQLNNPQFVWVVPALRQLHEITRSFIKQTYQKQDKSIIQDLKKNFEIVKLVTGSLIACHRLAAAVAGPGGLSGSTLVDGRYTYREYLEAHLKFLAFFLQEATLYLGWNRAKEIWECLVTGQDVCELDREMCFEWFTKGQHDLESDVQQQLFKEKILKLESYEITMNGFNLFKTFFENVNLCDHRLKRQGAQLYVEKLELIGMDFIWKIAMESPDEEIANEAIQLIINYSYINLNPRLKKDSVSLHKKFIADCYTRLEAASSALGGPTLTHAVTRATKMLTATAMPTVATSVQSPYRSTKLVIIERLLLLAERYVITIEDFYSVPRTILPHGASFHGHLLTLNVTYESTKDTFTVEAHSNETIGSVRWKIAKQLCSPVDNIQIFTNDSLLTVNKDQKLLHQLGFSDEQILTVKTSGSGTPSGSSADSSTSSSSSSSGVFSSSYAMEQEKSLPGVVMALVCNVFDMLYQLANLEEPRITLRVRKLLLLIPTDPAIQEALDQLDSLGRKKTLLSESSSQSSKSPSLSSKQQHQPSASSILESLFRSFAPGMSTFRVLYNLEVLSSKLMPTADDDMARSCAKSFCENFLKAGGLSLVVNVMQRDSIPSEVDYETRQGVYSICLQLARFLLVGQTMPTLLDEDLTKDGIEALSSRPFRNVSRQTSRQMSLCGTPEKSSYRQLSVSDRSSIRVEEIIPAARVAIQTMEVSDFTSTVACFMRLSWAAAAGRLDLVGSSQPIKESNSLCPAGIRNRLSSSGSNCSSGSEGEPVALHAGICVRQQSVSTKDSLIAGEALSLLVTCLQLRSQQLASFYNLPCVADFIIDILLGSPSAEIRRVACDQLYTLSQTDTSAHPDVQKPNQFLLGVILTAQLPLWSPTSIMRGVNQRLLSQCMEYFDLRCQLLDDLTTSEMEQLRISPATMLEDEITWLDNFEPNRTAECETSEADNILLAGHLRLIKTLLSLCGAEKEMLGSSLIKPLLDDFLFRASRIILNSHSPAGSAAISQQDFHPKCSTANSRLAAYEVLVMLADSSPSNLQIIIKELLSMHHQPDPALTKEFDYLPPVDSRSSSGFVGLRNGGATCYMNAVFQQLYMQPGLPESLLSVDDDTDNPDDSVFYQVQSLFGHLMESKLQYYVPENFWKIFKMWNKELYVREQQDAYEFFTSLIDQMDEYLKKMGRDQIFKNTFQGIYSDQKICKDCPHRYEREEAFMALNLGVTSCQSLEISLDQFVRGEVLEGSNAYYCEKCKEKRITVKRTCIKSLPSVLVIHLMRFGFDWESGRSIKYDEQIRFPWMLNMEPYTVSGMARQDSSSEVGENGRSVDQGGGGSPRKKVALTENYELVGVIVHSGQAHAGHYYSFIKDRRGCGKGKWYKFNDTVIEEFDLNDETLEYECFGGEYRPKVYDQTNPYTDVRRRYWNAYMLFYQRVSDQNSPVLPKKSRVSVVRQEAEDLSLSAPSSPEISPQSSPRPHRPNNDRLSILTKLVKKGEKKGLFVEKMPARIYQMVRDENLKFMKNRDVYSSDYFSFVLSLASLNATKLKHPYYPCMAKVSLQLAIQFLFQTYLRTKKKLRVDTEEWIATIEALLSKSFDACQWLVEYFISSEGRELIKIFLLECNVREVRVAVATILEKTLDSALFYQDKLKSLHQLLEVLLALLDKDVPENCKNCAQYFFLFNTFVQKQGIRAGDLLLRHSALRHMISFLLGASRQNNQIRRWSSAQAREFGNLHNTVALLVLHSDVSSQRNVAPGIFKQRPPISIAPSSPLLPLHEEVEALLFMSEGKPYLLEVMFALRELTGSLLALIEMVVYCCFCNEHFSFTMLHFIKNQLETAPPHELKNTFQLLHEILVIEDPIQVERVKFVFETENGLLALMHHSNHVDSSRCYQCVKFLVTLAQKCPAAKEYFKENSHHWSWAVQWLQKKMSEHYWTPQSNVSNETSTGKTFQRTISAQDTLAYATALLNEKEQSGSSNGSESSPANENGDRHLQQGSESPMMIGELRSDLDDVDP

O=C(CCl)NCc1cccc(F)c1
inactive: USP19 -0.000373 | USP22 -0.171 | USP24 -0.154 | USP25 -0.362 | USP28 -0.556
